Assay results: PubChem BioAssay (NCATS)
Records with an inconclusive call do not appear. The source made the active and inactive calls. Calls come from the whole dose curve; as a rule, active = well fitted curve in the direction sought with a large enough effect; inconclusive = small, poorly fitted or top-dose-only effect, or another doubt; inactive = no such curve, though single readings can be large; an effect the other way counts as inactive or inconclusive.

Columns and labels:
HACAT = experiment: qHTS assay to identify novel small-molecules to repurpose for Merkel cell carcinoma treatment (AID 1296009); conditions: MCC and control cell lines, CellTiter-Glo viability, 72 h; at 44.8 µM (top of the series) unless noted; note: nearly all actives have a fitted effect of over 60% in size
Procedure, shortened: (§1)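 CellTiter-Glo luminescence after 72 hr compound exposure at 37 degree celsius gave cell viability. Libraries NPC and MIPE were run as 8- and 11-point dose responses; RLUs normalized to DMSO (negative) and no-cell (cytotoxicity) controls.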

NIH3T3 = experiment: as above; conditions: MCC and control cell lines, CellTiter-Glo viability, 72 h; at 44.8 µM (top of the series) unless noted
Procedure, shortened: as §1

C33A = experiment: Primary qHTS to identify gynecologic anti-cancer compounds using libraries of approved drugs and bioactive compounds (AID 1345084); conditions: Gynecologic cancer cell panel viability, ATPlite luminescence, 48 h; series mostly up to 57.5 µM; note: % is set by controls: 0 for no effect and ±100 for the full control effect; nearly all actives have a fitted effect of over 55% in size
Procedure, shortened: (§2)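 Cells, 1,000 per well, plated 16 h, then exposed 48 h at 37 C to compounds. Viability by ATPlite luminescence after 15 min at room temperature.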

CAOV3 = experiment: as above; conditions: Gynecologic cancer cell panel viability, ATPlite luminescence, 48 h; series mostly up to 57.5 µM
Procedure, shortened: as §2

CASKI = experiment: as above; conditions: Gynecologic cancer cell panel viability, ATPlite luminescence, 48 h; series mostly up to 57.5 µM
Procedure, shortened: as §2

Es-2 = experiment: as above; conditions: Gynecologic cancer cell panel viability, ATPlite luminescence, 48 h; series mostly up to 57.5 µM
Procedure, shortened: as §2

HeLa = experiment: as above; conditions: Gynecologic cancer cell panel viability, ATPlite luminescence, 48 h; series mostly up to 57.5 µM
Procedure, shortened: as §2

Hek293T = experiment: as above; conditions: Gynecologic cancer cell panel viability, ATPlite luminescence, 48 h, control line for the selectivity index; series mostly up to 57.5 µM
Procedure, shortened: as §2

JEG-3 = experiment: as above; conditions: Gynecologic cancer cell panel viability, ATPlite luminescence, 48 h; series mostly up to 57.5 µM
Procedure, shortened: as §2

C/C=C/C=C/C(O)=C1/C(=O)[C@]2(C)C(=O)[C@@](C)(O)[C@H]1[C@H]([C@@]1(C)OC(=O)C(C)=C1O)[C@H]2C(=O)CC/C=C/C
inactive: outcome (HACAT) inactive [at 17.4 µM] | outcome (NIH3T3) inactive [at 17.4 µM] | Potency (C33A) | Potency (CAOV3) | outcome (CASKI) | Potency (Es-2) | Potency (HeLa) | Potency (Hek293T) | Potency (JEG-3)

C[C@@H]1O[C@@H](O[C@H]2[C@H](Oc3cc(O)c(C(=O)CCc4ccc(O)cc4)c(O)c3)O[C@H](CO)[C@@H](O)[C@@H]2O)[C@H](O)[C@H](O)[C@H]1O
inactive: outcome (HACAT) | outcome (NIH3T3) | Potency (C33A) | Potency (CAOV3) | outcome (CASKI) | Potency (Es-2) | Potency (HeLa) | Potency (Hek293T) | Potency (JEG-3)

CC1(CO)CC(O)C2(C)CCC3(C)C(=CCC4C5(C=O)CCC(OC6OC(C(=O)O)C(O)C(O)C6OC6OC(C(=O)O)C(O)C(O)C6O)C(C)(C)C5CCC43C)C2C1 (stereo unspecified)
inactive: outcome (HACAT) inactive [at 9.27 µM] | outcome (NIH3T3) inactive [at 9.27 µM] | activity change, negative = cytotoxicity (C33A) 4.08% [at 11.6 µM] | activity change, negative = cytotoxicity (CAOV3) 8.53% [at 11.6 µM] | activity change, negative = cytotoxicity (CASKI) 5.93% [at 11.6 µM] | activity change, negative = cytotoxicity (Es-2) 3.36% [at 11.6 µM] | activity change, negative = cytotoxicity (HeLa) 7.21% [at 11.6 µM] | activity change, negative = cytotoxicity (Hek293T) -0.0914% [at 11.6 µM] | activity change, negative = cytotoxicity (JEG-3) 2.3% [at 11.6 µM]

O=C(c1ccc(Cl)c([N+](=O)[O-])c1)N1CCN(c2ccccc2F)CC1
inactive: outcome (HACAT) | outcome (NIH3T3) | Potency (C33A) | Potency (CAOV3) | outcome (CASKI) | Potency (Es-2) | Potency (HeLa) | Potency (Hek293T) | Potency (JEG-3)

C/C=C(\C)C(=O)OC[C@H]1O[C@H](O[C@H]2O[C@H](CO)[C@@H](O)[C@H](O)[C@H]2O[C@@H]2O[C@H](CO)[C@@H](O)[C@H](O)[C@H]2O)[C@H](O[C@@H]2O[C@H](CO)[C@@H](O)[C@H](O)[C@H]2O)[C@@H](O)[C@@H]1O
inactive: outcome (HACAT) inactive [at 17.4 µM] | outcome (NIH3T3) inactive [at 17.4 µM] | Potency (C33A) | Potency (CAOV3) | outcome (CASKI) | Potency (Es-2) | Potency (HeLa) | Potency (Hek293T) | Potency (JEG-3)

CC(O)C(=O)/C=C/C=C/C(=O)OC1C=C2COC(=O)C2(O)C2(C)CCCC(C)(C)C12 (stereo unspecified)
inactive: outcome (HACAT) inactive [at 17.4 µM] | outcome (NIH3T3) inactive [at 17.4 µM] | Potency (C33A) | Potency (CAOV3) | outcome (CASKI) | Potency (Es-2) | Potency (HeLa) | Potency (Hek293T) | Potency (JEG-3)

C[C@@]12CC3(S(=O)(=O)O)OC(O1)[C@]1(COC(=O)c4ccccc4)[C@H]3C[C@]21O[C@@H]1O[C@H](CO)[C@@H](O)[C@H](O)[C@H]1O
inactive: outcome (HACAT) inactive [at 17.4 µM] | outcome (NIH3T3) inactive [at 17.4 µM] | Potency (C33A) | Potency (CAOV3) | outcome (CASKI) | Potency (Es-2) | Potency (HeLa) | Potency (Hek293T) | Potency (JEG-3)

CC1(C)CC[C@]2(C(=O)O[C@@H]3O[C@H](CO)[C@@H](O)[C@H](O)[C@H]3O)CC[C@]3(C)C(=CCC4[C@@]5(C)C[C@H](O)[C@H](O[C@@H]6OC[C@@H](O)[C@H](O)[C@H]6O)[C@@](C)(CO)C5CC[C@]43C)C2C1 (stereo partly specified)
inactive: outcome (HACAT) inactive [at 9.27 µM] | outcome (NIH3T3) inactive [at 9.27 µM] | activity change, negative = cytotoxicity (C33A) 6.67% [at 11.6 µM] | activity change, negative = cytotoxicity (CAOV3) 10.5% [at 11.6 µM] | activity change, negative = cytotoxicity (CASKI) 2.82% [at 11.6 µM] | activity change, negative = cytotoxicity (Es-2) 1.33% [at 11.6 µM] | activity change, negative = cytotoxicity (HeLa) 24.4% [at 11.6 µM] | activity change, negative = cytotoxicity (Hek293T) 12.6% [at 11.6 µM] | activity change, negative = cytotoxicity (JEG-3) 17% [at 11.6 µM]

CC(=O)/C=C/C1C(C)CC(O[C@@H]2O[C@H](CO)[C@@H](O)[C@H](O)[C@H]2O)CC1(C)C (stereo partly specified)
inactive: outcome (HACAT) | outcome (NIH3T3) | Potency (C33A) | Potency (CAOV3) | outcome (CASKI) | Potency (Es-2) | Potency (HeLa) | Potency (Hek293T) | Potency (JEG-3)

O=C(O)CC/C=C\C[C@H]1CO[C@@H](c2ccccc2Cl)O[C@H]1c1ccccc1O
inactive: outcome (HACAT) | outcome (NIH3T3) | Potency (C33A) | Potency (CAOV3) | outcome (CASKI) | Potency (Es-2) | Potency (HeLa) | Potency (Hek293T) | Potency (JEG-3)

CC(C)(O)c1ccc2c(c1)C(=O)C[C@H]1[C@](C)(C(=O)O)CCC[C@]21C
inactive: outcome (HACAT) | outcome (NIH3T3) | Potency (C33A) | Potency (CAOV3) | outcome (CASKI) | Potency (Es-2) | Potency (HeLa) | Potency (Hek293T) | Potency (JEG-3)

COc1cc(/C=C/C(=O)O)ccc1O[C@@H]1O[C@H](CO)[C@@H](O)[C@H](O)[C@H]1O[C@@H]1OC[C@](O)(CO)[C@H]1O
inactive: outcome (HACAT) inactive [at 17.4 µM] | outcome (NIH3T3) inactive [at 17.4 µM] | Potency (C33A) | Potency (CAOV3) | outcome (CASKI) | Potency (Es-2) | Potency (HeLa) | Potency (Hek293T) | Potency (JEG-3)

COc1c(O)cc2c(c1O)C(=O)O[C@H](C)[C@H]2O
inactive: outcome (HACAT) | outcome (NIH3T3) | Potency (C33A) | Potency (CAOV3) | outcome (CASKI) | Potency (Es-2) | Potency (HeLa) | Potency (Hek293T) | Potency (JEG-3)

COC(=O)C1=CO[C@@H](O[C@@H]2O[C@H](CO)[C@@H](O)[C@H](O)[C@H]2O)[C@H]2[C@@H]1C=C[C@]21C=C([C@H](C)OC(=O)/C=C/c2ccc(O[C@@H]3O[C@H](CO)[C@@H](O)[C@H](O)[C@H]3O)cc2)C(=O)O1
inactive: outcome (HACAT) inactive [at 17.4 µM] | outcome (NIH3T3) inactive [at 17.4 µM] | Potency (C33A) | Potency (CAOV3) | outcome (CASKI) | Potency (Es-2) | Potency (HeLa) | Potency (Hek293T) | Potency (JEG-3)
